mHTT CaM bind: mHTT-calmodulin interaction abrogation | inhibition, % at 15 µM | AID 1671202 | P42858 | AlphaScreen His-mHTT/GST-CaM binding, luminescence | hit rate 3.6% among 190,000;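 also: 0% = both proteins with DMSO and 100% = one protein alone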
Pf apPOL block: Pf-apPOL DNA polymerase inhibition; hit rate 0.25% among 210,000; Recombinant Pf-apPOL, molecular beacon fluorescence, 1.5 h; AID 1794808; inhibition, % at 10 µM
An asterisk follows results filed as active; i = inactive; . = no result given; ! = a repeat was not active. Hits are enriched below; roughly 3.5% of the tested compounds scored in any of these assays. Rule as the data show it: active = inhibition above about 50%; inactive = the rest.

SMILES	mHTT CaM bind	Pf apPOL block
COc1ccc2c(c1)OC(=Cc1ccc(OC(=O)N(C)C)c(OC)c1)C2=O	0	-8
O=C1C2CCCN2C(c2ccncc2)N1c1ccc(Cl)c(Cl)c1 (stereo not drawn)	85*	0
O=C1CNC(c2ccccc2Cl)c2cc(Br)ccc2N1 (stereo not drawn)	61*	-1
Cc1cc(C)[n+]2cc(Br)ccc2n1	-12	-9
CCCCCC(=O)NC(Oc1ccccc1)C(Cl)(Cl)Cl (stereo not drawn)	81*	-4
COc1ccc(-n2cnc3cc(C(=O)N4CCC5(CC4)OCCO5)ccc32)cc1	6	-2
Nc1cc2nc3ccccc3nc2cc1O	100*	0
CC(C)C(=O)NC(Oc1ccccc1)C(Cl)(Cl)Cl (stereo not drawn)	-16	-4
COc1ccc2c(c1)C1(CCN(C(=O)c3ccc(F)cc3)C1)C(=O)N2C (stereo not drawn)	-5	-3
O=C(Cc1cccs1)N1CCCN(C2CCN(Cc3ccc(F)cc3)C2=O)CC1 (stereo not drawn)	60*	0
NC(Cc1cc(O)c(O)cc1O)C(=O)O (stereo not drawn)	.	81*
Cc1ccc(C=C2CC3C4CCC5CCCCC5(C)C4CCC3(C)C2=O)o1 (stereo not drawn)	2	-2
CN1CCN(Cc2ccc[nH]2)CC1	30	-6
COc1ccc(OCC(=O)N2CCCN(C3CCN(CC4CC4)C3=O)CC2)cc1 (stereo not drawn)	13	0
Cc1nn(-c2ccccc2)c([Se])c1C=NC1CCCCC1	63*	-1
Cc1cc(N2CCN(C)CC2)c2[nH]c3ccccc3c2c1	79*	12
CN(C)CCN(C(=O)Cc1ccc(Cl)s1)c1nc2c(Cl)cccc2s1	-6	0
CSc1cccc2sc(N(CCN3CCOCC3)C(=O)Cc3ccc(F)cc3)nc12	22	-3
Cc1nn(C)c2c1C(c1ccc(I)cc1)SCC(=O)N2 (stereo not drawn)	13	-3
COc1cc(Br)c(CNCCc2ccc(F)cc2)cc1OC	-4	-5
COc1ccccc1N1CCN(Cc2ccc(O)cc2)CC1	-3	-3
CCN(CC)C(=O)c1ccc2c(c1)C1C=CCC1C(C(=O)O)N2 (stereo not drawn)	76*	2
Cc1ccc2cccc(OC(=O)N(C)c3ccccc3)c2n1	-7	2
NCCc1csc2c1CCCC2	65*	.
Cc1nc2cc(C(=O)N3CCC4(CC3)OCCO4)ccc2n1-c1ccc(Br)cc1	57*	-1
SMILES	mHTT CaM bind	Pf apPOL block
COc1ccc(C(=O)N2CCC3(C2)C(=O)Nc2ccc(OC)cc23)c(OC)c1 (stereo not drawn)	2	-8
O=C1C=CC(=O)c2c(O)cccc21	.	97*
CN1CCN(Cc2ccco2)CC1	0	78*
COc1cc(C([O-])=Nc2c[n+](C(C)Cc3ccccc3)no2)cc(OC)c1OC (stereo not drawn)	16	-4
CCn1cc(C(=O)NCc2ccc(C)o2)c2cccnc21	-3	-22
Cc1cccc(NC(c2ccc(N(C)C)cc2)c2ccc3ccc(C)nc3c2O)n1 (stereo not drawn)	100*	-4
COc1cccc(CN2CCN(c3ccc(Cl)cc3)CC2)c1OC	2	-12
Brc1cccc(C2CC(c3cccnc3)Nc3nnnn32)c1 (stereo not drawn)	-3	9
COc1cc(OC)c(OC)cc1CNCCc1cccc(Cl)c1	2	-2
COCCN1CCC(N2CCCN(C(=O)Cc3cccc(Cl)c3)CC2)C1=O (stereo not drawn)	15	0
COc1ccc(-n2c(C)nc3cc(C(=O)N4CCC5(CC4)OCCO5)ccc32)cc1	1	-4
Brc1ccc(CN2CCN(c3ccccc3)CC2)cc1	1	-6
N#Cc1cc(N2CC3CC(C2)c2cccc(=O)n2C3)c([N+](=O)[O-])cc1C#N (stereo not drawn)	2	-2
CC12CCC3C(CCC4CC(OC5CCCCO5)CCC43C)C1CCC2O (stereo not drawn)	-3	-6
O=c1cccc2n1CC1CC2CN(C(=S)Nc2ccc([N+](=O)[O-])cc2)C1 (stereo not drawn)	-2	-9
COc1cc(C([O-])=Nc2c[n+](CCc3ccccc3)no2)cc(OC)c1OC	11	9
CS(=O)(=O)c1n[nH]c([N+](=O)[O-])n1	0	.
CN1C(=O)C(=Cc2cccn2-c2ccc(S(N)(=O)=O)cc2)C(=O)N(C)C1=O	7	-3
CN(C)C(=O)Oc1ccc2c(c1)OC(=CC=Cc1ccccc1)C2=O	59*!	-4
Cc1[nH]c2ccccc2c1CCCNC1CCCCC1	10	-5
CN1CCC(O)(c2ccco2)C(C(O)c2ccco2)C1 (stereo not drawn)	-4	.
CN(C)c1ccc(CN2CCN(Cc3ccccc3)CC2)cc1	3	-3
O=c1oc2cc([N+](=O)[O-])c(O)c([N+](=O)[O-])c2s1	68*	-4
CC(=O)C1CCC2C3CCC4CC(=O)CCC4(C)C3CCC12C (stereo not drawn)	.	5
OCCN(CCc1ccccc1)Cc1ccccc1	-14	-6
SMILES	mHTT CaM bind	Pf apPOL block
CN(C)c1ccc([N+](=O)[O-])c2cccnc12	14	.
CCN(CC)c1ccc(CC2C(=O)N(C)C(=O)N(C)C2=O)cc1	57*	-1
COc1ccccc1Oc1coc2cc(OC(=O)N(C)C)ccc2c1=O	-4	-4
CCN(CC)c1ccc(CN2CCN(c3ccccc3)CC2)cc1	51*	0
CC(=O)Nc1ccc(Br)cc1C(=O)c1ccccc1	-18	-2
CC(NP(=O)(Oc1ccccc1)Oc1ccccc1)c1ccccc1 (stereo not drawn)	2	-9
O=[N+]([O-])c1ccc(N2CCNCC2)cc1NCCO	0	-2
CC(=O)N1CC(=O)Nc2ccc(Br)cc2C1c1ccccc1Cl (stereo not drawn)	16	-3
CCc1ccc(C(=O)CCN(C)C)cc1	2	-2
COc1ccc(OC)c(-n2c(O)c(C=C3C=Nc4ccccc43)c(=O)[nH]c2=O)c1	34	-2
O=C(O)c1cccc2c1NC(C(=O)O)C1CC(Sc3ccccc3[N+](=O)[O-])C(Cl)C21 (stereo not drawn)	77*	-5
O=C1c2ccccc2-c2c3c(cc4ccnc1c24)OCO3	.	77*
Ic1ccc2c(c1)C1C=CCC1C(c1cccnc1)N2 (stereo not drawn)	97*	-3
